# Where “and” joins values, the source holds several entries; their conditions need not be identical. Identical values can stand only once. Calls of active or inactive are those of the source. Unless noted, how the calls were made is not given here. Non-standard residues stand in square brackets, D forms with d. Residues, ends and D or L forms follow the SMILES beside them. Groups on a side chain read outwards from the residue. *: point of attachment. X2 = CCC(C)C(N)C1=NC(C(=O)*)CS1; Orn = NCCC[CH](N)C(=O)O
# Columns and labels:
# [1] = system: Aerobactin synthetase IucA (Klebsiella pneumoniae); assay: IucA aerobactin synthetase inhibitors, biochemical, Tocris library, absorbance (AID 1345561); details: purified IucA enzyme assay, absorbance (OD) read-out; stronger effect = lower value;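 tested at 8 µM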;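 further: 100% = enzyme without compound and 0% = no enzyme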
# [2] = sensitizers of A549 cells to miR-34 induction, primary screen, imaging, A549 dox-inducible miR-34, nuclei and caspase counts (AID 1347080;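 active means compounds whose cell count with miR-34 switched on is under 0.7 times the count with it off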); details: A549 miR-34 inducible, Hoechst nuclei count, 48 h
# [3] = viability rescue of complex I mutant cybrids, primary screen, cell-based, galactose medium, ATP luminescence (AID 1645843;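 active means z-score of at least 1.8 in each of two replicates, scored against plate mean and spread of sample wells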;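 further: positive z means more ATP and so rescue of galactose-driven cybrid death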); details: complex I mutant cybrid cells, 72 h, stronger effect = higher value
# [4] = liver-stage malaria parasite growth inhibition, primary screen, cell-based, HepG2, luciferase luminescence, HepG2 viability (AID 624349; in the data active means parasite load remaining mostly below about 12%, no sharp cut-off; inactive means mostly above about 10%;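 further: 100% = mean of DMSO negative control wells on the same plate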); details: P. berghei liver stage in HepG2, luciferase luminescence, concentration not given here; parasite load remaining: stronger effect = lower value; viability: measured here: HepG2 viability without parasites
# [5] = Cy5 fluorescence interference with SSB-bound oligo, artefact control for HCV NS3 helicase inhibitor project, biochemical, NIH Clinical Collection, E. coli SSB (AID 743268)
# [6] = system: Hepatitis C virus NS3 helicase; assay: HCV NS3 helicase inhibitors, primary screen, biochemical, fluorescence polarization, NIH Clinical Collection (AID 743270); details: NS3 helicase binding to Cy5-dT15 DNA, stronger effect = higher value, concentration not given here
# [7] = target: Single-stranded DNA-binding protein (Escherichia coli (strain K12)) (UniProt P0AGE0); assay: E. coli SSB displacement from DNA, counter-screen for HCV NS3 helicase inhibitor project, biochemical, fluorescence polarization, NIH Clinical Collection (AID 743271; in the data active means inhibition above about 28%); details: stronger effect = higher value, concentration not given here
# [8] = fluorescence interference in NS3h assay format, artefact control for HCV NS3 helicase inhibitor project, biochemical, NIH Clinical Collection (AID 743272); details: fluorescence interference counterscreen, stronger effect = lower value;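 further: HCV NS3 helicase with a Cy5 labelled single stranded DNA probe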
# [9] = circadian clock period modulators, cell-based, LOPAC library, luminescence reporter (AID 2774); details: circadian reporter cells, at 7 µM, actives lie on both sides;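 further: values are relative to mean of DMSO wells on each plate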
# [10] = survival rescue of mitochondrial mutant cells in low glucose, primary screen, MELAS cybrids, Rieske KO mouse fibroblasts, CellTiter-Glo (AID 1508586;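 active means mean z-score across replicates of 1.96 or higher in either the MELAS or the Rieske mutant cell line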;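 further: z relative to plate mean and SD of compound and empty wells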)
# [11] = system: Aerobactin synthetase IucA (Klebsiella pneumoniae hvKP1); assay: Biochemical IucA enzyme inhibition primary screen of the Spectrum library (AID 1346200); details: malachite green pyrophosphate, A620, at 8 µM, stronger effect = lower value;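 further: 100% = wells without compound and 0% = wells lacking enzyme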
# [12] = stronger effect = lower value, cell number ratio, induced over uninduced
# [13] = measured here: relative caspase fold change +Dox/-Dox
# [14] = measured here: total cells with miR-34 induction, stronger effect = lower value
# [15] = measured here: total cells without miR-34 induction
smiles,measurement,setting,value
CN1CC[C@@H]2CN3CCc4cccc(c43)[C@@H]2C1,remaining activity,[1],120% (inactive)
same,fold change,[2]; [12],0.917 (inactive)
same,fold change,[2]; [13],0.673
same,cell count,[2]; [14],8120
same,cell count,[2]; [15],8850
same,z-score,[3],-0.34 (inactive)
C=C(C)CN1CC[C@]23c4c5ccc(O)c4O[C@H]2c2[nH]c4ccccc4c2C[C@@]3(O)C1C5,parasite load remaining,[4],2.83% (inactive)
same,viability,[4],29.3%
same,fluorescence ratio,[5],0.95 (inactive)
same,inhibition,[6],-1.97% (inactive)
same,inhibition,[7],1.97% (inactive)
same,fluorescence ratio,[8],0.93 (inactive)
same,remaining activity,[1],92% (inactive)
same,fold change,[2]; stronger effect = lower value,0.859 (inactive)
same,fold change,[2]; [13],0.814
same,cell count,[2]; [14],5020
same,cell count,[2]; [15],5850
same,z-score,[3],-0.785 (inactive)
S=C=Nc1cccc(C2(N3CCCCC3)CCCCC2)c1,period change,[9],0.05 h (inactive)
same,remaining activity,[1],122% (inactive)
same,fold change,[2]; [12],0.942 (inactive)
same,fold change,[2]; [13],0.732
same,cell count,[2]; [14],9100
same,cell count,[2]; [15],9670
same,z-score,[3],0.62 (inactive)
Cc1cccc(C(C)c2cnc[nH]2)c1C (stereo not given),remaining activity,[1],123% (inactive)
same,z-score,"[10]; MELAS cybrid survival, CellTiter-Glo 48 h, stronger effect = higher value",0.00954 (inactive) and -0.104 (inactive) and -0.218 (inactive)
same,z-score,"[10]; Rieske KO mouse fibroblast survival, CellTiter-Glo 72 h",0.0551 and -0.0823 and -0.0306
same,z-score,[3],-0.255 (inactive)
Cn1cc(C(=O)C(=O)N[C@H]2CN3CCC2CC3)c2ccccc21,remaining activity,[1],92.5% (inactive)
same,fold change,[2]; [12],0.891 (inactive)
same,fold change,[2]; [13],1.06
same,cell count,[2]; [14],8410
same,cell count,[2]; [15],9440
same,z-score,[3],0.935 (inactive)
C[C@H](Cc1ccc(OCC(=O)O)cc1)NC[C@H](O)c1cccc(Cl)c1,remaining activity,[1],121% (inactive)
same,fold change,[2]; [12],0.941 (inactive)
same,fold change,[2]; [13],0.725
same,cell count,[2]; [14],7990
same,cell count,[2]; [15],8500
same,z-score,[3],-0.27 (inactive)
NCC(CS(=O)(=O)O)c1ccc(Cl)cc1 (stereo not given),remaining activity,[1],108% (inactive)
same,fold change,[2]; [12],0.961 (inactive)
same,fold change,[2]; [13],1.04
same,cell count,[2]; [14],9200
same,cell count,[2]; [15],9570
same,z-score,[3],0.475 (inactive)
Cc1[nH]cnc1CCN,remaining activity,[1],109% (inactive)
same,fold change,[2]; [12],0.956 (inactive)
same,fold change,[2]; [13],1.94
same,cell count,[2]; [14],10000
same,cell count,[2]; [15],10500
same,z-score,[3],0.125 (inactive)
CCOC(=O)c1ncn2c1CN(C)C(=O)c1cc(N=[N+]=[N-])ccc1-2,remaining activity,[1],97.3% (inactive)
same,fold change,[2]; [12],0.891 (inactive)
same,fold change,[2]; [13],1.09
same,cell count,[2]; [14],7930
same,cell count,[2]; [15],8900
same,z-score,[3],0.06 (inactive)
COC1(C[S@@](=O)c2ccccc2)CCN(CCc2c[nH]c3ccc(F)cc23)CC1,remaining activity,[1],113% (inactive)
same,fold change,[2]; [12],0.956 (inactive)
same,fold change,[2]; [13],1.03
same,cell count,[2]; [14],8390
same,cell count,[2]; [15],8770
same,z-score,[3],-0.4 (inactive)
CCOc1cncc(/C=C/CCNC)c1,remaining activity,[1],108% (inactive)
same,fold change,[2]; [12],0.967 (inactive)
same,fold change,[2]; [13],1.27
same,cell count,[2]; [14],8770
same,cell count,[2]; [15],9060
same,z-score,[3],-0.075 (inactive)
CN1C2CCC1CC(OC(c1ccccc1)c1ccc(Cl)cc1)C2 (stereo not given),period change,[9],0.035 h (inactive)
same,remaining activity,[1],92.9% (inactive)
same,fold change,[2]; [12],0.909 (inactive)
same,fold change,[2]; [13],1.16
same,cell count,[2]; [14],4530
same,cell count,[2]; [15],4990
same,z-score,[3],-1.1 (inactive)
CCCCCOc1c(OC)ccc2cc(C(=O)NCc3ccc4c(c3)OCO4)c(=O)[nH]c12,remaining activity,[1],107% (inactive)
same,fold change,[2]; [12],1.04 (inactive)
same,fold change,[2]; [13],1.43
same,cell count,[2]; [14],5450
same,cell count,[2]; [15],5260
same,z-score,[3],0.125 (inactive)
COc1ccc(CCN(C)CCCC(C#N)(c2ccc(OC)c(OC)c2)C(C)C)cc1OC (stereo not given),activity remaining,[11],97.5% (inactive)
Cc1cccc(C)c1NC(=O)C1CCCCN1C (stereo not given),activity remaining,[11],123% (inactive)
CC(=O)O[C@H]1CC[C@]2(C)C3=CC(=O)[C@@]4(C)C(C[C@@H]5OC6(OCC(C)CC6Br)[C@@H](C)[C@@H]54)C3CC[C@H]2C1 (stereo not given in full),activity remaining,[11],117% (inactive)
CCCCCC(O)C1C(=O)OC(C)C(O)/C=C/C=C/C=C/C=C/C=C(\C)C(O)CC(O)CC(O)CC(O)CC(O)CC(O)CC1O (stereo not given),activity remaining,[11],118% (inactive)
COc1cc(O)c2c(=O)c(O)c(-c3ccc(O)c(O)c3)oc2c1,activity remaining,[11],103% (inactive)
NC(=O)c1ccc([N+](=O)[O-])cc1Cl,activity remaining,[11],107% (inactive)
Cc1ccccc1OCC(O)CO (stereo not given),activity remaining,[11],95.2% (inactive)
CN[C@@H]1C(O)[C@@H](O[C@@H]2[C@@H](O)[C@H](O[C@H]3OC(CN)=CC[C@H]3N)[C@@H](N)C[C@H]2N)OC[C@]1(C)O (stereo not given in full),activity remaining,[11],96.1% (inactive)
O=C(CCCN1CCN(c2ccccn2)CC1)c1ccc(F)cc1,activity remaining,[11],124% (inactive)
OCc1ccccc1O,activity remaining,[11],115% (inactive)
CCC(C)C(N)C1=NC(C(=O)NC(CC(C)C)C(=O)NC(CCC(=O)O)C(=O)NC(C(=O)NCCCCC2NC(=O)C(CC(N)=O)NC(=O)C(CC(=O)O)NC(=O)C(Cc3cnc[nH]3)NC(=O)C(Cc3ccccc3)NC(=O)C(C(C)CC)NC(=O)C(CCCN)NC2=O)C(C)CC)CS1 (stereo not drawn) (cyclo(DNK([Ile-Glu-Leu-X2])[Orn]IFH); configuration not given here),activity remaining,[11],123% (inactive)
CC1(C)O[C@@H]2[C@@H](CO[C@@]3(COS(N)(=O)=O)OC(C)(C)O[C@@H]23)O1,activity remaining,[11],115% (inactive)
CN[C@@H]1[C@H](O)[C@H](NC)[C@H]2O[C@@]3(O)C(=O)C[C@@H](C)O[C@H]3O[C@@H]2[C@H]1O,activity remaining,[11],108% (inactive)
CCCCC1C(=O)N(c2ccccc2)N(c2ccc(O)cc2)C1=O (stereo not given),activity remaining,[11],114% (inactive)
O=C1C(=O)c2ccccc2C(O)=C1C1CCC(c2ccc(Cl)cc2)CC1 (stereo not given),activity remaining,[11],101% (inactive)
O=C(O[C@@H]1Cc2c(O)cc(O)cc2O[C@@H]1c1ccc(O)c(O)c1)c1cc(O)c(O)c(O)c1,activity remaining,[11],107% (inactive)
COc1cc(O)c(C(=O)c2ccccc2)cc1O,activity remaining,[11],107% (inactive)
Oc1c(I)cc(Cl)c2cccnc12,activity remaining,[11],126% (inactive)
CC(=O)OC1CCC2(O)CC1(C)CCC1C2CC1(C)C (stereo not given),activity remaining,[11],107% (inactive)
Oc1c(Cl)cc(Cl)c2cccnc12,activity remaining,[11],113% (inactive)
C[C@]12CCC3c4ccc(OS(=O)(=O)O)cc4CCC3C1CC[C@H]2O (stereo not given in full),activity remaining,[11],102% (inactive)
CCCCCC1C(=O)CCC1CC(=O)OC (stereo not given),activity remaining,[11],118% (inactive)
C[C@@H]1CCC2[C@](C)(CO)[C@@H](O)CC[C@]2(C)[C@@]12CC[C@@](CO)(CCO)O2 (stereo not given in full),activity remaining,[11],113% (inactive)
O=C(O)c1ccc2c(c1)OCO2,activity remaining,[11],101% (inactive)
C[C@]12CCC3c4ccc(O)cc4CCC3C1C[C@@H](O)[C@@H]2O (stereo not given in full),activity remaining,[11],99.6% (inactive)
CC(=O)N[C@@H](CC(=O)O)C(=O)O,activity remaining,[11],110% (inactive)
C=C1CCC2C(CC2(C)C)C(=O)CCC1O (stereo not given),activity remaining,[11],116% (inactive)
CC1CCCC(C)N1NC(=O)c1ccc(Cl)c(S(N)(=O)=O)c1 (stereo not given),activity remaining,[11],121% (inactive)
CC(C)c1cccc(O)c(=O)c1,activity remaining,[11],123% (inactive)
CC1=C(C(=O)O)N2C(=O)[C@@H](NC(=O)C(N)c3ccccc3)[C@H]2SC1 (stereo not given in full),activity remaining,[11],104% (inactive)
N=c1ccn2c(n1)O[C@@H]1C2O[C@H](CO)[C@H]1O (stereo not given in full),activity remaining,[11],105% (inactive)
Cc1cc(O)cc(C)c1Cl,activity remaining,[11],94.5% (inactive)
CC(C)=CCc1c2c(c3occ(-c4ccc(O)c(O)c4)c(=O)c3c1O)C=CC(C)(C)O2,activity remaining,[11],120% (inactive)
CCC[C@@H]1C[C@@H](C(=O)N[C@H]([C@H]2O[C@H](SC)[C@H](O)[C@@H](O)[C@H]2O)[C@H](C)O)N(C)C1,activity remaining,[11],111% (inactive)
COc1ccc2c(c1)[C@@]1(C)CCC(=O)C[C@@H]1CC2,activity remaining,[11],118% (inactive)
CNc1ccccc1C(=O)N1CCc2c([nH]c3ccccc23)C1=O,activity remaining,[11],106% (inactive)
